Measured values as given in PubChem BioAssay (EPA / NIEHS).
Active and inactive are the calls of the source. The calls were made as follows: active = hit-call score of the fitted dose curve at least 0.9, where 1 is the maximum; inactive = score below 0.9.

Assays:
Conditions in all cases: mRNA level, 48 h; actives raise or lower the signal
CYP2C9 (gene 1559) = experiment: LTEA_HepaRG_CYP2C9: Life Technologies and Expression Analysis (LTEA) Assay for CYP2C9 using HepaRG (AID 2283484)
In short: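 CYP2C9 transcript level, quantified by TaqMan qRT-PCR against three housekeeping genes, was fitted bidirectionally relative to 0.5% DMSO. HepaRG cultures were treated 48 h, in duplicate, at eight half-log concentrations topping at 100 uM.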

CYP2E1 (gene 1571) = experiment: LTEA_HepaRG_CYP2E1: Life Technologies and Expression Analysis (LTEA) Assay for CYP2E1 using HepaRG (AID 2283485)
In short: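 CYP2E1 transcript measured by Fluidigm qRT-PCR against three housekeeping genes in human HepaRG cells treated 48 h (top 100 uM, half-log steps, 0.5% DMSO vehicle). Gain or loss fitted relative to DMSO baseline.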

CYP4A11 (gene 1579) = experiment: LTEA_HepaRG_CYP4A11: Life Technologies and Expression Analysis (LTEA) Assay for CYP4A11 using HepaRG (AID 2283486)
In short: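 Differentiated HepaRG cells, serum-free induction medium, exposed 48 h in duplicate to 8-point half-log series from 100 uM in 0.5% DMSO. CYP4A11 mRNA measured by qRT-PCR, normalized to ACTB, GAPDH, POLR2A; bidirectional fit versus DMSO.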

[1] = read-out: Cytochrome P450 3A4 (Homo sapiens) (UniProt P08684); experiment: LTEA_HepaRG_CYP3A4: Life Technologies and Expression Analysis (LTEA) Assay for CYP3A4 using HepaRG (AID 2283487)
In short: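 HepaRG, 48 h exposure, 8-pt CRC from 100 uM (half-log), 0.5% DMSO, duplicates; serum-free induction medium. Readout: CYP3A4 mRNA, qRT-PCR, ACTB/GAPDH/POLR2A normalization. Bidirectional fit vs DMSO.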

[2] = read-out: DNA damage-inducible transcript 3 (DDIT3), DDIT3 (gene 1649); experiment: LTEA_HepaRG_DDIT3: Life Technologies and Expression Analysis (LTEA) Assay for DNA damage-inducible transcript 3 (DDIT3) using HepaRG (AID 2283488)
In short: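 DDIT3 transcript was quantified by qRT-PCR with ACTB/GAPDH/POLR2A normalization after 48 h chemical treatment of differentiated HepaRG cells in 0.5% DMSO. Dosing was eight-point, half-log, top 100 uM, duplicate wells. Curves fitted bidirectionally versus DMSO.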

[3] = read-out: Pro-epidermal growth factor (Homo sapiens) (UniProt P01133); experiment: LTEA_HepaRG_EGF: Life Technologies and Expression Analysis (LTEA) Assay for Epidermal growth factor (EGF) using HepaRG (AID 2283489)
In short: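 Differentiated human HepaRG cells, plated 48 h then switched to serum-free induction medium, were exposed for 48 h to test chemicals (8-point half-log series, top 100 uM, 0.5% DMSO). EGF mRNA was quantified by qRT-PCR, normalized to ACTB, GAPDH, POLR2A.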

[4] = read-out: Early growth response protein 1 (EGR1) transcription factor, EGR1 (gene 1958); experiment: LTEA_HepaRG_EGR1: Life Technologies and Expression Analysis (LTEA) Assay for Early growth response protein 1 (EGR1) transcription factor using HepaRG (AID 2283490)
In short: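 EGR1 transcript levels quantified by qRT-PCR (Fluidigm arrays) against three housekeeping genes after 48 h chemical exposure of HepaRG cells. Eight-point half-log series topping at 100 uM, 0.5% DMSO vehicle, analyzed for gain or loss.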

[5] = read-out: Ezrin (EZR), EZR (gene 7430); experiment: LTEA_HepaRG_EZR: Life Technologies and Expression Analysis (LTEA) Assay for Ezrin (EZR) using HepaRG (AID 2283491)
In short: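 Read-out is EZR transcript level by qRT-PCR, normalized to three housekeeping genes and fitted bidirectionally against the DMSO control. Human HepaRG cells received test chemicals for 48 h at eight half-log concentrations up to 100 uM in 0.5% DMSO.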

[6] = read-out: Cytochrome P450 3A7 (Homo sapiens) (UniProt P24462); experiment: LTEA_HepaRG_CYP3A7: Life Technologies and Expression Analysis (LTEA) Assay for CYP3A7 using HepaRG (AID 2283492)
In short: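 HepaRG cells plated 48 h, then dosed in serum-free induction medium for 48 h at 8 concentrations (top 100 uM, half-log steps, 0.5% DMSO). CYP3A7 mRNA by qRT-PCR, normalised to ACTB/GAPDH/POLR2A; bidirectional fit versus DMSO.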

CYP3A5 (gene 1577) = experiment: LTEA_HepaRG_CYP3A5: Life Technologies and Expression Analysis (LTEA) Assay for CYP3A5 using HepaRG (AID 2283493)
In short: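 mRNA levels were quantified by qRT-PCR on Fluidigm arrays and normalized to three housekeeping genes. Differentiated HepaRG cells received 48 h exposure (top 100 uM, half-log steps, 0.5% DMSO vehicle, duplicate); bidirectional fitting versus DMSO.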

[7] = read-out: Fatty Acid-Binding Protein 1 (FABP1), FABP1 (gene 2168); experiment: LTEA_HepaRG_FABP1: Life Technologies and Expression Analysis (LTEA) Assay for Fatty Acid-Binding Protein 1 (FABP1) using HepaRG (AID 2283494)
In short: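 FABP1 expression by TaqMan qRT-PCR, normalised to three housekeeping genes, in HepaRG cells after 48 h chemical treatment. Eight-point half-log series topping at 100 uM in 0.5% DMSO, duplicates; gain or loss fitted relative to vehicle.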

[8] = read-out: Cytochrome P450 4A22 (Homo sapiens) (UniProt Q5TCH4); experiment: LTEA_HepaRG_CYP4A22: Life Technologies and Expression Analysis (LTEA) Assay for Cytochrome P450 4A22 (CYP4A22) using HepaRG (AID 2283495)
In short: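 qRT-PCR of CYP4A22 mRNA (Fluidigm TaqMan, normalized to three housekeeping genes) after 48 h chemical exposure of HepaRG cells; 8-point half-log series, top 100 uM, 0.5% DMSO vehicle. Bidirectional curve fitting vs DMSO baseline.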

[9] = read-out: Cytochrome P450 7A1 (Homo sapiens) (UniProt P22680); experiment: LTEA_HepaRG_CYP7A1: Life Technologies and Expression Analysis (LTEA) Assay for Cytochrome P450 7A1 (CYP7A1) using HepaRG (AID 2283496)
In short: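 HepaRG, 48 h exposure, 8-pt half-log series from 100 uM, 0.5% DMSO vehicle, duplicates. Readout: TaqMan qRT-PCR mRNA vs three housekeeping genes; bidirectional curve fit against DMSO baseline.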

[10] = read-out: Glutathione S-Transferase (GSTA2), GSTA2 (gene 2939); experiment: LTEA_HepaRG_GSTA2: Life Technologies and Expression Analysis (LTEA) Assay for Glutathione S-Transferase (GSTA2) using HepaRG (AID 2283497)
In short: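 GSTA2 transcript levels came from Fluidigm TaqMan qRT-PCR normalized to three housekeeping genes, fitted in both directions against DMSO. HepaRG cultures received chemicals for 48 h in serum-free induction medium (0.5% DMSO), 8 half-log concentrations up to 100 uM, duplicate.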

[11] = read-out: Glutamate-cysteine ligase catalytic (GCLC), GCLC (gene 2729); experiment: LTEA_HepaRG_GCLC: Life Technologies and Expression Analysis (LTEA) Assay for Glutamate-cysteine ligase catalytic (GCLC) using HepaRG (AID 2283498)
In short: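 Expression by TaqMan qRT-PCR, normalized to three housekeeping genes (ACTB, GAPDH, POLR2A), with up- or down-regulation fitted against DMSO. HepaRG cells dosed in duplicate for 48 h with 8 half-log concentrations up to 100 uM, vehicle 0.5% DMSO.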

[12] = read-out: growth arrest and DNA damage 45 (GADD45G), GADD45G (gene 10912); experiment: LTEA_HepaRG_GADD45G: Life Technologies and Expression Analysis (LTEA) Assay for growth arrest and DNA damage 45 (GADD45G) using HepaRG (AID 2283499)
In short: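 Differentiated human HepaRG cells in serum-free induction medium were exposed for 48 h to 8 half-log concentrations up to 100 uM in 0.5% DMSO, in duplicate. GADD45G mRNA was measured by TaqMan qRT-PCR, normalised to ACTB, GAPDH and POLR2A, and fitted bidirectionally against DMSO.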

[13] = read-out: Glutamate-cysteine ligase regulatory (GCLM), GCLM (gene 2730); experiment: LTEA_HepaRG_GCLM: Life Technologies and Expression Analysis (LTEA) Assay for Glutamate-cysteine ligase regulatory (GCLM) using HepaRG (AID 2283500)
In short: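 GCLM expression quantified by qRT-PCR, normalized to three housekeeping genes, after 48 h chemical treatment of HepaRG cells in duplicate at 8 concentrations (top 100 uM, half-log steps, 0.5% DMSO). Changes fitted both directions against vehicle.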

[14] = read-out: Glutathione S-transferase M3 (GSTM3), GSTM3 (gene 2947); experiment: LTEA_HepaRG_GSTM3: Life Technologies and Expression Analysis (LTEA) Assay for Glutathione S-transferase M3 (GSTM3) using HepaRG (AID 2283501)
In short: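 Differentiated HepaRG cells in serum-free induction medium were exposed in duplicate for 48 h to 8 half-log concentrations up to 100 uM in 0.5% DMSO. GSTM3 mRNA was measured by TaqMan qRT-PCR, normalized to ACTB/GAPDH/POLR2A, and fitted bidirectionally versus DMSO.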

[15] = read-out: Heat shock 70 kDa protein 1 (HSPA1A), gene 3303; experiment: LTEA_HepaRG_HSPA1A: Life Technologies and Expression Analysis (LTEA) Assay for Heat shock 70 kDa protein 1 (HSPA1A) using HepaRG (AID 2283502)
In short: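 HSPA1A expression measured by qRT-PCR with ACTB/GAPDH/POLR2A normalization; curves fitted in both directions relative to DMSO vehicle. Exposure: 48 h in HepaRG cells, duplicate 8-point half-log series from 100 uM, 0.5% DMSO, serum-free induction medium.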

[16] = read-out: Hypoxia-inducible factor 1-alpha (Homo sapiens) (UniProt Q16665); experiment: LTEA_HepaRG_HIF1A: Life Technologies and Expression Analysis (LTEA) Assay for Hypoxia-inducible factor 1 (HIF1A) Trancription factor using HepaRG (AID 2283503)
In short: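 HIF1A transcript level read by qRT-PCR (ACTB, GAPDH, POLR2A normalization) after 48 h chemical exposure of HepaRG cultures. Eight half-log concentrations, top 100 uM, 0.5% DMSO vehicle, duplicates; bidirectional curve fit against DMSO baseline.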

Measured: AC50

Chain of Hypoxia-inducible factor 1-alpha (Homo sapiens) (Q16665 whole entry, looked up): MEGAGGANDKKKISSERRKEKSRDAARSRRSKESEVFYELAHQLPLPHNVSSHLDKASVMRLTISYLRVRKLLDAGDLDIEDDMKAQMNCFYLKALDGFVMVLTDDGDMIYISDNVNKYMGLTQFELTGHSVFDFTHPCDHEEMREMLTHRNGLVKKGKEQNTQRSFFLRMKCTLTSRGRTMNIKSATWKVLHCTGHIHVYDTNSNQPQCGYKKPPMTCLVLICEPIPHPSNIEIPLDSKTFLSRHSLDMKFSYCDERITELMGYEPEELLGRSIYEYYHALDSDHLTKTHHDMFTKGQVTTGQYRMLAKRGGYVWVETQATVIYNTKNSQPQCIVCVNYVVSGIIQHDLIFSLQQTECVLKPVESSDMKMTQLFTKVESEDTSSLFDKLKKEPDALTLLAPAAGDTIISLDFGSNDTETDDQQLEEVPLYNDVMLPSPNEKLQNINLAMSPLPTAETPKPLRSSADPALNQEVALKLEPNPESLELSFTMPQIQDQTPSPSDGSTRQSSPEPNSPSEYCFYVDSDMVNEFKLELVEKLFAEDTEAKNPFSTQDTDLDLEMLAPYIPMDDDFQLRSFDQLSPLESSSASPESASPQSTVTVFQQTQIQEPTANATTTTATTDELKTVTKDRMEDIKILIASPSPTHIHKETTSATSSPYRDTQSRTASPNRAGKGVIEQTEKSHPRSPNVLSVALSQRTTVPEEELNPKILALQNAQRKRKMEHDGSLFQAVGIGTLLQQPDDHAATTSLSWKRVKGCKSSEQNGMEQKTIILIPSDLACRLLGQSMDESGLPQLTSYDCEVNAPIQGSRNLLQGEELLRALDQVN
Chain of Cytochrome P450 3A7 (Homo sapiens) (P24462 whole entry, looked up): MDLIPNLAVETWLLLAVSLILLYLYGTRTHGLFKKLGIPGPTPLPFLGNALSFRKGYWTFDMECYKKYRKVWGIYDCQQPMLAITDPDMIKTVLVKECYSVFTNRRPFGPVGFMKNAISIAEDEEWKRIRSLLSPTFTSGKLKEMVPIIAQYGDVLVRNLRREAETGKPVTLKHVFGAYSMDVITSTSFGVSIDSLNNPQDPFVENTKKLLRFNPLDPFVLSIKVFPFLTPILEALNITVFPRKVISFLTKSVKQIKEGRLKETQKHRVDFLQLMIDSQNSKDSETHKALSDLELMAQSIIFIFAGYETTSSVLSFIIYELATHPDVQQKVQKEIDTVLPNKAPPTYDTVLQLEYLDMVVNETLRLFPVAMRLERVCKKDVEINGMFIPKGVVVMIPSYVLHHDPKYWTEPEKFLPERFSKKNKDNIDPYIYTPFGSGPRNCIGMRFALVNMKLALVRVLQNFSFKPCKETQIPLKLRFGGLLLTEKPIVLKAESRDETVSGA
Chain of Cytochrome P450 3A4 (Homo sapiens) (P08684 whole entry, looked up): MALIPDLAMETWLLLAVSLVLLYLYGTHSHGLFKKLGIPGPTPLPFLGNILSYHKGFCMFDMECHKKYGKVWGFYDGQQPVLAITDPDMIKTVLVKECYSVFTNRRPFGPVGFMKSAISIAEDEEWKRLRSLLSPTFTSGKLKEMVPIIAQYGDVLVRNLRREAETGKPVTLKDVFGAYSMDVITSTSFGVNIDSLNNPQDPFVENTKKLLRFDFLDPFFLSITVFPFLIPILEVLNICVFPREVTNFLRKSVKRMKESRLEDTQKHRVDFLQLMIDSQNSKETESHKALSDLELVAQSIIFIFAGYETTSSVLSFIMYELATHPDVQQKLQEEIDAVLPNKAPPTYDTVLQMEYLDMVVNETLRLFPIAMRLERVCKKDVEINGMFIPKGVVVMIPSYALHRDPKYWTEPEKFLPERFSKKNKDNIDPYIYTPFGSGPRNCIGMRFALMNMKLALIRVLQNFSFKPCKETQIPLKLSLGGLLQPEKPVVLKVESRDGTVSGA

CSC1=N[C@@](C)(c2ccccc2)C(=O)N1Nc1ccccc1
inactive: [3] | CYP3A5 (gene 1577) | [11] | [15]
active: CYP2C9 (gene 1559) 33.8 µM | CYP2E1 (gene 1571) 20.9 µM | CYP4A11 (gene 1579) 27.1 µM | [1] 67.6 µM | [2] 28 µM | [4] 31.9 µM | [5] 13.1 µM | [6] 25.6 µM | [7] 53.8 µM | [8] 30.6 µM | [9] 38 µM | [10] 33.9 µM | [12] 13.5 µM | [13] 25 µM | [14] 76.6 µM | [16] 77.1 µM

CCOP(=O)(SC(C)CC)N1CCSC1=O (centres undefined)
active: CYP2E1 (gene 1571) 19.1 µM | CYP4A11 (gene 1579) 17 µM | [1] 16.1 µM | [7] 16.1 µM | [9] 32.3 µM
not listed: [8] | [14]
inactive: all other assays above

CCOP(=S)(OCC)SCCSCC
active: [1] 22.2 µM
not listed: [8]
inactive: all other assays above

CCCCN(CC)c1c([N+](=O)[O-])cc(C(F)(F)F)cc1[N+](=O)[O-]
active: [1] 23.2 µM
not listed: [8]
inactive: all other assays above

CN(C)NC(=O)CCC(=O)O
not listed: [3]
inactive: all other assays above

COP(=O)(NC(C)=O)SC (centres undefined)
not listed: [3]
inactive: all other assays above

C[Si](Cn1cncn1)(c1ccc(F)cc1)c1ccc(F)cc1
inactive: [3] | [4] | [5] | CYP3A5 (gene 1577) | [11] | [15] | [16]
active: CYP2C9 (gene 1559) 35.5 µM | CYP2E1 (gene 1571) 19.4 µM | CYP4A11 (gene 1579) 25.9 µM | [1] 82.4 µM | [2] 31.9 µM | [6] 81.9 µM | [7] 76.9 µM | [8] 15.8 µM | [9] 39.6 µM | [10] 72.5 µM | [12] 33.9 µM | [13] 62.8 µM | [14] 74.9 µM
